# Experimental data taken from PubChem BioAssay (NCATS).
# Records with an inconclusive call do not appear. Activity calls are given as the source filed them. Unless noted, calls come from the whole dose curve; as a rule, active = well fitted curve in the direction sought with a large enough effect; inconclusive = small, poorly fitted or top-dose-only effect, or another doubt; inactive = no such curve, though single readings can be large; an effect the other way counts as inactive or inconclusive.
# What was measured:
# [1] = KB-3-1 P-gp reporter qHTS against the NCATS DSHEA and TCM libraries (AID 1919975); note: 0% is about no effect
# Summary of the method: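 CellTiter-Glo luminescence viability readout; KB-3-1 parental cells, 500/well, attached ~4 h, then compound for ~72 h, 37C, 5% CO2. Bortezomib intraplate control.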
# [2] = qHTS Counterscreen for compound interference against the NCATS DSHEA and TCM libraries (AID 1919978); details: firefly luciferase detection reagent interference, luminescence;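 note: compounds preincubated with 1 µM D-luciferin or buffer before detection reagent; % of control where 0% means no effect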
# Summary of the method: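 Luminescence counterscreen for detection-kit interference: compounds at 19.5 nM–39.8 uM final, 15 min RT with 1 uM D-luciferin or buffer only; detection reagent added, 30 min RT, then read.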
# [3] = Dual reporter qHTS for agonist of Pregnane X Receptor (hPXR) against the NCATS DSHEA and TCM libraries: Fluorescence readout (AID 1920058); note: 0% is about no effect
# Summary of the method: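 Cells were plated at 2000 per well and allowed to attach for 5 h. Test substances were pinned in and incubated roughly 24 h. CellTiter-Fluor was then added and fluorescence measured after 1 h.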
# [4] = biological target: Nuclear receptor subfamily 1 group I member 2 (Homo sapiens) (UniProt O75469); assay: Dual reporter qHTS for agonist of Pregnane X Receptor (hPXR) against the NCATS DSHEA and TCM libraries: Luminescence readout (AID 1920059); note: 0% is about no effect
# Chain of Nuclear receptor subfamily 1 group I member 2 (Homo sapiens) (O75469 whole entry, looked up): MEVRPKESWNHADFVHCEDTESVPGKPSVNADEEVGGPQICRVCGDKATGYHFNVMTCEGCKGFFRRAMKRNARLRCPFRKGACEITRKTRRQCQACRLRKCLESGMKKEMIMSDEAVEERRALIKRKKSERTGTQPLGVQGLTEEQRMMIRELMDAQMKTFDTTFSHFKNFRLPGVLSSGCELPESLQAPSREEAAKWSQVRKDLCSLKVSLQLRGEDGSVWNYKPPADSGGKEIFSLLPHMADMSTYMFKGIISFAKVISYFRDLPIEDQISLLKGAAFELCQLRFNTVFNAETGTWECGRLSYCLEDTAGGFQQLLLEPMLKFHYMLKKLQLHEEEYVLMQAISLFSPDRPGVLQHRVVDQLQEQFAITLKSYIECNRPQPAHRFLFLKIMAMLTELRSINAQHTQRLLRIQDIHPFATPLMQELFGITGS
# Excerpt: Assay Development and Screening Technology Laboratory (ADST)
# National Center for Advancing Translational Sciences (NCATS), Rockville, MD
# National Institute of Health (NIH), Bethesda, Maryland
# Dietary Supplements and Natural Products have minor oversight of their safety and efficacy. We assembled a collection of Dietary Supplements and Natural Products (DSNP) as well as Traditional Chinese Medicinal (TCM) Plant extracts, which were screened against an in vitro panel of assays, including a liver cytochrome p450 enzyme panel, CAR/PXR signaling pathways, and P-gp transporter assays, to assess their activity. This pipeline facilitated the interrogation of Natural Product-Drug Interaction (NaPDI) through prominent metabolizing pathways. In addition, we compared the activity profiles of the DSNP/TCM substances with those of an approved drug collection. […] Overall, we highlight four significant bioactivity profiles (measured by p-values) as examples of this prediction. […] To profile potential P-gp activity, a differential cell viability was measured against two cell lines: a parental KB-3-1 human cervical adenocarcinoma cell line and the drug-resistant subline KB-8-5-11 that overexpresses P-gp. […]
# 8; Read; Fluorescence; ViewLux plate reader. […]
# 11; Read; Luminescence; ViewLux plate reader. […]
# [5] = biological target: Nuclear receptor subfamily 1 group I member 2 (Homo sapiens) (UniProt O75469); assay: Dual reporter qHTS for antagonist of Pregnane X Receptor (hPXR) against the NCATS DSHEA and TCM libraries: Luminescence Readout (AID 1920060);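 note: HepG2 cells carrying hPXR luciferase reporter stimulated with rifampicin at 2 µM; 0% is about no effect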
# Summary of the method: (§1)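 Antagonist mode: rifampicin 2 uM final co-added with compounds to hPXR-LucHepG2 cells for 24 h at 37C. Viability by CellTiter-Fluor, Ex/Em 405/540 nm, 1 h; reporter by ONE-Glo luminescence.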
# [6] = Dual reporter qHTS for antagonist of Pregnane X Receptor (hPXR) against the NCATS DSHEA and TCM libraries: Fluorescence Readout (AID 1920061); note: 0% is about no effect
# Summary of the method: as §1
# [7] = qHTS drug screen for cell cycle checkpoint inhibitors in PARPi-resistant BRCA-mutant ovarian cancer cell lines. (AID 1963452; calls by dose curve); details: PEO1/OlaR viability, CellTiter-Glo luminescence, 96 h, stronger effect = lower value
# Summary of the method: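 PEO1, PEO4 and PEO1/OlaR ovarian cancer cells, 600 per well, exposed 96 h at 37C to a dilution series. Viability read by CellTiter-Glo luminescence, normalized to DMSO and empty wells; activity summarized as Z-AUC.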
# [8] = biological target: Cytochrome P450 3A4 (Homo sapiens) (UniProt P08684); assay: qHTS for inhibitors of CYP3A4 against the NCATS DSHEA and TCM libraries (AID 1919971);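 note: % is set by controls: 0 for no effect and ±100 for the full control effect; inhibition lowers luminescence from luciferin made by CYP3A4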
# Chain of Cytochrome P450 3A4 (Homo sapiens) (P08684 whole entry, looked up, canonical isoform): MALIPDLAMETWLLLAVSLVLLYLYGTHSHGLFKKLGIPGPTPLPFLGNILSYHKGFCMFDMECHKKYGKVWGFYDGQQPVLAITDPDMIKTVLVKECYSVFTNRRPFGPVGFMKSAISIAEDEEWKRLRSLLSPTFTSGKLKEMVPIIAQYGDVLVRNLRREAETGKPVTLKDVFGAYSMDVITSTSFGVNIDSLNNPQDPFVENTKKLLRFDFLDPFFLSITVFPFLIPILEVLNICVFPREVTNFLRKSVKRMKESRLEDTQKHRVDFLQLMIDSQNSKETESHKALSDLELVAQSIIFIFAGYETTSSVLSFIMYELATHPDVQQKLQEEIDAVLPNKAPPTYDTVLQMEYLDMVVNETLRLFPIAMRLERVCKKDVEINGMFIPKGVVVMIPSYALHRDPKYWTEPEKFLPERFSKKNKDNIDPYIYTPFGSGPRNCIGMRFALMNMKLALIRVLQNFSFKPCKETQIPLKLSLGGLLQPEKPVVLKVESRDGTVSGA
# Summary of the method: (§2)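 Concentration-response screening with isoform-matched pro-luciferin substrates. The CYP reaction was initiated by NADPH regenerating solution and ran 30-45 min in darkness at room temperature.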
# [9] = biological target: Cytochrome P450 2D6 (Homo sapiens) (UniProt P10635); assay: qHTS for inhibitors of CYP2D6 against the NCATS DSHEA and TCM libraries (AID 1919972); note: % is set by controls: 0 for no effect and ±100 for the full control effect
# Chain of Cytochrome P450 2D6 (Homo sapiens) (P10635 whole entry, looked up): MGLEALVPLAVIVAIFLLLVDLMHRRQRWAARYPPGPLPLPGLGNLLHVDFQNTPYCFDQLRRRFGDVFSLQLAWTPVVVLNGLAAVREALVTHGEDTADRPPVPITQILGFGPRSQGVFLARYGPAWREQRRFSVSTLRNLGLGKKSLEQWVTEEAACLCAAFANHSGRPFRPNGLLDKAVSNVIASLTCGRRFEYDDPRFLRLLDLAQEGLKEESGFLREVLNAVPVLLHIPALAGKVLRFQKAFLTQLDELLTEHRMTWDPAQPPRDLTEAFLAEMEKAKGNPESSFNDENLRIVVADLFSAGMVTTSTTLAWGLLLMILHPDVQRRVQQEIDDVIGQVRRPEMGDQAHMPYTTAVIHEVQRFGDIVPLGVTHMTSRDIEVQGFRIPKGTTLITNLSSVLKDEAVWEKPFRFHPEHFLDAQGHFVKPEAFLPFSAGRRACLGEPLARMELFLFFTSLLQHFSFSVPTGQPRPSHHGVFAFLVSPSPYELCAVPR
# Summary of the method: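 CYP2D6 enzyme with pro-luciferin substrate in manufacturer buffer (typically 100 mM KPO4), preincubated 15 min RT with substances (most at 19.5 nM upward); NADPH regeneration system (1x) started 30–45 min RT reaction; P450-Glo luminescence read after 30 min; quinidine as intraplate control.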
# [10] = biological target: Cytochrome P450 2C19 (Homo sapiens) (UniProt P33261); assay: qHTS for inhibitors of CYP2C19 against the NCATS DSHEA and TCM libraries (AID 1919974); details: CYP2C19 enzyme inhibition, luminescence qHTS;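 note: luminescence from luciferin released by CYP2C19 oxidation of a pro-luciferin substrate; potency is the fitted concentration of half-maximal effect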
# Chain of Cytochrome P450 2C19 (Homo sapiens) (P33261 whole entry, looked up): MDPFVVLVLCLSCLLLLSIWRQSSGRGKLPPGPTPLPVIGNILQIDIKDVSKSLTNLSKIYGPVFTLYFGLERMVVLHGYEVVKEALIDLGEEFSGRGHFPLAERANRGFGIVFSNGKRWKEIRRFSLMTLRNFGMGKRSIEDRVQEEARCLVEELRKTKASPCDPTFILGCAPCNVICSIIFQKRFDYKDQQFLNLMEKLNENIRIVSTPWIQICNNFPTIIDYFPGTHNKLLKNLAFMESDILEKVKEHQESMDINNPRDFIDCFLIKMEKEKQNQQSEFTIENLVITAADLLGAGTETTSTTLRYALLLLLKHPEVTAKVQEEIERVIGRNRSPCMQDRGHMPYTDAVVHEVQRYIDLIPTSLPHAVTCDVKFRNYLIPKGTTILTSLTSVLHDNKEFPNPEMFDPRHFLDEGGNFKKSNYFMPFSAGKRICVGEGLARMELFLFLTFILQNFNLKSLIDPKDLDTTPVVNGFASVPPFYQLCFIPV
# Summary of the method: as §2
# [11] = measured here: PEO1 parental Z-AUC
compound,measurement,setting,value
CCCCCCCCCCCCCCCCCC(=O)O,outcome,[1],inactive
same,max response,[2],4.77% (inactive)
same,outcome,[3],inactive
same,outcome,[4],inactive
same,outcome,[5],inactive
same,outcome,[6],inactive
CCN1/C(=C/C(C)=O)Sc2ccc(OC)cc21,Z-AUC,[7],0.945 (inactive)
same,Z-AUC,[7]; [11],0.672
same,Z-AUC,[7]; measured here: PEO4 Z-AUC,0.802
O=C1NC(=O)/C(=C/c2ccc(-c3ccc(F)cc3O)o2)S1,Z-AUC,[7],-1.15 (inactive)
same,Z-AUC,[7]; [11],-0.562
same,Z-AUC,[7]; measured here: PEO4 Z-AUC,-0.191
COc1cc(/C=C/C(=O)CC(=O)/C=C/c2ccc(O)c(OC)c2)ccc1O,Z-AUC,[7],-0.374 (inactive)
same,Z-AUC,[7]; [11],-0.396
same,Z-AUC,[7]; measured here: PEO4 Z-AUC,-0.434
COc1cc(CNC(=O)CCCC/C=C/C(C)C)ccc1O,Z-AUC,[7],1.64 (inactive)
same,Z-AUC,[7]; [11],1.45
same,Z-AUC,[7]; measured here: PEO4 Z-AUC,1.46
N=c1ccn2c(n1)O[C@H]1[C@H](O)[C@@H](CO)O[C@H]12,Z-AUC,[7],-1.72 (inactive)
same,Z-AUC,[7]; [11],-1.24
same,Z-AUC,[7]; measured here: PEO4 Z-AUC,0.152
O=C(/C=C/c1ccc(O)cc1)c1ccc(O)cc1O,Z-AUC,[7],0.396 (inactive)
same,Z-AUC,[7]; [11],0.804
same,Z-AUC,[7]; measured here: PEO4 Z-AUC,0.213
Oc1cc(O)cc(/C=C/c2ccc(O)c(O)c2)c1,Z-AUC,[7],1.52 (inactive)
same,Z-AUC,[7]; [11],0.906
same,Z-AUC,[7]; measured here: PEO4 Z-AUC,0.317
N#C/C(=C\c1ccc(O)c(O)c1)C(=O)NCc1ccccc1,Z-AUC,[7],1.6 (inactive)
same,Z-AUC,[7]; [11],1.01
same,Z-AUC,[7]; measured here: PEO4 Z-AUC,0.772
O=C(O)[C@H](CC(=O)N1C[C@H]2CCCC[C@H]2C1)Cc1ccccc1,Z-AUC,[7],-0.763 (inactive)
same,Z-AUC,[7]; [11],-0.735
same,Z-AUC,[7]; measured here: PEO4 Z-AUC,-0.83
CC[C@H]1OC(=O)[C@H](C)[C@@H](O[C@H]2C[C@@](C)(OC)[C@@H](O)[C@H](C)O2)[C@H](C)[C@@H](O[C@@H]2O[C@H](C)C[C@H](N(C)C)[C@H]2O)[C@](C)(O)C[C@@H](C)C(=O)[C@H](C)[C@@H](O)[C@]1(C)O,Z-AUC,[7],1.12 (inactive)
same,Z-AUC,[7]; [11],0.909
same,Z-AUC,[7]; measured here: PEO4 Z-AUC,1.27
CN[C@H](CC(C)C)C(=O)N[C@H]1C(=O)N[C@@H](CC(N)=O)C(=O)N[C@H]2C(=O)N[C@H]3C(=O)N[C@H](C(=O)N[C@H](C(=O)O)c4cc(O)cc(O)c4-c4cc3ccc4O)[C@H](O)c3ccc(c(Cl)c3)Oc3cc2cc(c3O[C@@H]2O[C@H](CO)[C@@H](O)[C@H](O)[C@H]2O[C@H]2C[C@](C)(N)[C@H](O)[C@H](C)O2)Oc2ccc(cc2Cl)[C@H]1O,Z-AUC,[7],-0.534 (inactive)
same,Z-AUC,[7]; [11],-0.325
same,Z-AUC,[7]; measured here: PEO4 Z-AUC,-1.21
N.N.O=C(O)C1(C(=O)O)CCC1.[Pt],Z-AUC,[7],1.36 (inactive)
same,Z-AUC,[7]; [11],0.632
same,Z-AUC,[7]; measured here: PEO4 Z-AUC,0.869
C#C[C@]1(O)CC[C@H]2[C@@H]3CCc4cc(O)ccc4[C@H]3CC[C@@]21C,Z-AUC,[7],-0.519 (inactive)
same,Z-AUC,[7]; [11],0.139
same,Z-AUC,[7]; measured here: PEO4 Z-AUC,0.344
O=C(O)c1cc(O)c(O)c(O)c1,outcome,[8],inactive
same,outcome,[9],inactive
same,Potency,[10],3.55 µM (active)
same,outcome,[1],inactive
same,max response,[2],-2.87% (inactive)
same,outcome,[3],inactive
same,outcome,[4],inactive
same,outcome,[5],inactive
same,outcome,[6],inactive
O=S(=O)(c1cccc2c(I)cccc12)N1CCCNCC1,Z-AUC,[7],-0.863 (inactive)
same,Z-AUC,[7]; [11],-0.557
same,Z-AUC,[7]; measured here: PEO4 Z-AUC,-0.682
